The results in this text go back to PubChem BioAssay AID651568 (National Center for Advancing Translational Sciences (NCATS), 2012).

Hit rate of the full screen: of about 1,200 compounds, about 55 (5%) were called active. Entries that show only a call come without a potency. Not shown: some 15% with an inconclusive outcome. The call rests on the fitted dose curve; in most records, active means well fitted inhibition curve with a large enough effect; inconclusive means small, poorly fitted or top-dose-only effect; inactive means no such curve, though single readings can be large or run the other way. Many of the other results were omitted from the sample, so actives are more common in it than they were.
Potency means the concentration at half of the fitted maximal effect.

The nature of this experiment: qHTS Assay to Find Inhibitors of Chronic Active B-Cell Receptor Signaling: Hit Validation in Renilla Reporter Assay. Further: nearly all actives have a fitted effect of over 70% in size. Conditions: TMD8 IkB-Renilla luciferase reporter, NF-kB signaling; series mostly up to 57.5 µM. Summed up:
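Orthogonal secondary test of primary-screen hits in ABC-DLBCL cells carrying constitutively expressed IkB-Photinus and Renilla luciferase reporters, read by Dual-Glo luminescence; luciferases differ from the primary assay's click beetle enzymes, to exclude assay-specific artifacts.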
`Cc1ccc(Sc2c(CO)c(-c3ccccc3)nn2C)cc1`: the Potency result is “inactive”.
The same measure for `CC(=O)Nc1ccc(NS(=O)(=O)c2cc(-c3n[nH]c(=O)c4ccccc34)ccc2C)cc1`: “inactive”.
Regarding `CCOC(=O)c1c(C)n(C)c2ccc(OC)c(NC(=O)CN3CCC4(CC3)OCCO4)c12`, the Potency result was “inactive”.
`O=C(Cc1n[nH]c(=O)c2ccccc12)OCC(=O)c1ccc2c(c1)OCCO2`: the Potency entry is “inactive”.
Then `CCOc1ccc(S(=O)(=O)Nc2ccc3oc(C)c(C(=O)OCCOC)c3c2)cc1`, with “inactive”.
Then `CCOC(=O)c1c(C)c(C(=O)OCC)n(C)c1C`, with “inactive”; and `CCc1cc2c(SCC(=O)Nc3ccc(NC(C)=O)cc3)ncnc2s1`, with “inactive”; and `Cc1cc(NC(=O)CSc2nc3ccccc3c(=O)n2C2CCCC2)no1`, with “inactive”.
Regarding `COc1ccc(/C=N/NC(=O)c2ccc3c(c2)NC(=O)C(C)(C)O3)cc1OC`, the Potency result was “inactive”.
The same measure for `CCCc1nc([N+](=O)[O-])c(S(=O)(=O)c2ccccc2)n1CC(C)C`: 30.1 µM (active).
With `CCOc1cc(/C=N\NC(N)=O)cc(Br)c1OC(C)C`, the Potency result is “inactive”.
The same measure for `COc1ccc(C(=O)n2c(-c3ccco3)nc3ccccc32)cc1`: “inactive”; for `COc1cc(OC)cc(C(=O)NCc2ccc3c(c2)CCN3C(=O)c2ccccc2)c1`: “inactive”; for `CC(=O)OCC(=O)[C@@]1(O)CC[C@H]2[C@@H]3CCC4=CC(=O)C=C[C@]4(C)[C@H]3[C@@H](O)C[C@@]21C`: “inactive”.
For `COCCn1c(-c2cccc([N+](=O)[O-])c2)nc2c1c(=O)[nH]c(=O)n2Cc1ccccc1`, the Potency entry is “inactive”.
The same measure for `CC(C)n1c(SCC(=O)Nc2ccccc2)nc2c1c(=O)n(C)c(=O)n2C`: “inactive”; for `CC(=O)Nc1cc(N=Cc2ccc(O)cc2O)c(Cl)cc1Cl`: 12 µM (active); for `CCOc1cc(Br)c(C=O)cc1OCC`: “inactive”.
Then `CCCc1noc2c1C(c1ccoc1)C(C#N)=C(N)N2` (centres undefined), with 23.9 µM (active).
Then `CC1=CC(C)(C)N(S(=O)(=O)c2ccc(C)cc2)c2ccc(C)cc21`, with “inactive”.
As to `COc1ccc(N(C(=O)c2ccccc2C)S(=O)(=O)c2cccs2)cc1`, the Potency result was “inactive”.
The same measure for `COc1ccc2cc(C3c4cc(OC)c(OC)cc4CCN3C(=O)c3ccco3)c(=O)[nH]c2c1` (centres undefined): “inactive”; for `COc1ccccc1-c1noc(CSc2nc(N)cc(=O)[nH]2)n1`: “inactive”; for `CCOc1cc(/C=C2\CN(C)C/C(=C\c3ccc(O)c(OCC)c3)C2=O)ccc1O`: 5.36 µM (active).
Then `COc1ccc(C(=O)NN(C)c2nc(C(F)(F)F)nc3ccccc23)cc1`, with “inactive”.
Then `Cc1ccccc1C(=O)Oc1ccc2ccc(O)cc2c1`, with “inactive”.
`N#Cc1ccc(-c2cccs2)nc1SCc1cccnc1`: the Potency result was “inactive”.
Then `CCCC(=O)Nc1ccc2c(c1)nc(CN1CCN(C(=O)OCC)CC1)n2CC`, with “inactive”; and `CCOc1ncccc1C(=O)N1CCN(c2cc(Cl)ccc2C)CC1`, with “inactive”.
